# Assay outcomes (PubChem BioAssay)
# Only some compounds are listed: those with a hit (about 5.7% of all), similar ones and a draw of the others.
# DAX1 inh-1 = inhibitors of human orphan nuclear receptor DAX1 (NR0B1) | P51843 | HEK293 Gal4-DAX1 luciferase reporter, luminescence | inhibition, % at 6.75 µM | 0.99% of 340,000 active | AID 504766;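 active = inhibition above the mean over all tested compounds plus 3 SD, cut at about 4.2% in these data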;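 also: 0% = DAX1-transfected cells with DMSO and 100% = empty-vector control cells with DMSO; inhibition shows as a rise in luminescence from relieved DAX1 repression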
# Target sequence (P51843 207-470 limits assumed): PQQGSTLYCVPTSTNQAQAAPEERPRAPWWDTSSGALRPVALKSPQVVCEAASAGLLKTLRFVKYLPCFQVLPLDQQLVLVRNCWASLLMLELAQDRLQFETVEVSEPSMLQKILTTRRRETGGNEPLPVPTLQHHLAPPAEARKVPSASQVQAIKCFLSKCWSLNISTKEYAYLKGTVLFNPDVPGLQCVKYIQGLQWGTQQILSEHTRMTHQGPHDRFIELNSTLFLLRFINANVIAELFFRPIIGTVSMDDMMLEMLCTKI
# hcDAF-12 act = H. contortus DAF-12 activation, primary screen. activation, % at 6.8 µM. 1.4% of 370,000 active. HEK293 hcDAF-12 lit1-tk-luc reporter, luminescence; 0% DMSO, 100% Δ7-dafachronic acid;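 active = activation above the mean of all tested compounds plus 3 SD, cut at about 5.5% in these data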;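 also: 100% = response to 3 µM Δ7-dafachronic acid high control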
# ssDAF12 agonist = activators of S. stercoralis DAF-12 nuclear receptor | 1% of 370,000 active | activation, % at 6.8 µM | AID 652126 | HEK293 ssDAF-12/GRIP1 lit1-tk-luc reporter, luminescence; % of 3 µM dafachronic acid response;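 active = activation above the mean over all tested compounds plus 3 SD, cut at about 0.9% in these data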;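 also: 0% = DMSO-only wells and 100% = 3 µM delta7-dafachronic acid wells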
# hgDAF-12 ag = hgDAF-12 agonism, primary luciferase screen | HEK293 GAL4-hgDAF12 UAS-luciferase reporter, agonist luminescence; normalized to butyrate control | activation, % at 6.8 µM | 1.8% of 370,000 active | AID 687014;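 active = activation above a cutoff set at the mean of all screened compounds plus 3 SD, cut at about 10% in these data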;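 also: 0% = DMSO wells and 100% = sodium butyrate wells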
# DAX1 inh-2 = inhibitors of DAX1 repression of SF-1 activated StAR promoter | 1.1% of 370,000 active | AID 652010 | HEK293T StAR-luciferase reporter, SF-1/DAX-1 repression relief | inhibition, % at 6.8 µM;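 active = inhibition above the mean over all tested compounds plus 3 SD, cut at about 3.6% in these data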;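 also: 0% = DAX-1 cells with DMSO and 100% = cells lacking DAX-1 with DMSO; higher inhibition means more luminescence from relief of DAX-1 repression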
# AHR activator = activates the human aryl hydrocarbon receptor; AID 2796; activation, % at 5 µM; 2.5% of 320,000 active; P35869; AHR-responsive luciferase reporter cells, luminescence; in the data active = activation above about 47%;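 also: 0% = vehicle wells and 100% = reference agonist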
# An asterisk follows results filed as active; . = no result given.
SMILES,DAX1 inh-1,hcDAF-12 act,ssDAF12 agonist,hgDAF-12 ag,DAX1 inh-2,AHR activator
COc1ccc(-c2ccc(CN3C(C(C)C)C(=O)N(Cc4cn(Cc5ccco5)nn4)CCS3(=O)=O)cc2)cn1 (configuration not stated),0,-1,-1,-2,0,.
Cc1ccc(NC(=O)CSc2nnc(-c3ccncc3)s2)cc1,0,-1,-1,1,0,2
CC1CSc2ccccc2NC1=S (configuration not stated),-1,1,-1,-1,-1,1
O=C(/C=C/c1ccco1)NC(=S)Nc1ccc(O)c(-c2nc3ccccc3s2)c1,-1,0,-1,4,0,80*
O=C(Nc1ccc(CN2CCOCC2)cc1)c1cc2ccccc2o1,-1,6,0,8,3.6*,0
CC(=O)Nc1ccc(C(=O)NNC(=O)c2cccc(C)c2)cc1,1,-1,-1,1,1,0
Nc1c(C(=O)O)ccc2c1C(=O)c1ccccc1C2=O,0,-2,-1,1,0,3
Cc1cc2n(n1)C(c1ccccc1)Nc1ccccc1-2 (configuration not stated),0,-2,-2,-1,0,23
O=C(NCCc1ccccc1Cl)[C@@H]1CCCN1C(=O)[C@@H](NS(=O)(=O)c1ccc(F)cc1F)C1CCCCC1,.,-2,-1,-1,-1,.
COc1ccc(C(=O)Nc2cccc3nc(C)ccc23)c(OC)c1,-1,-1,-1,0,0,72*
O=c1c2ccccc2nc(COc2ccccc2)n1/N=C/c1c[nH]c2ccccc12,0,1,-1,0,0,63*
O=C1c2ccccc2NC(c2ccc(Cl)cc2Cl)N1O (configuration not stated),1,2,-1,2,0,0
Cn1c(SCC(=O)N/N=C/c2cccs2)nc2ccccc21,2,-2,-2,3,0,16
Cc1cc2cc(C)c(NCCNC(=O)c3ccccc3)nc2cc1C,-1,-2,-2,-2,-1,63*
CC1CCCCN1C(=O)Nc1ccccc1Cl (configuration not stated),5.1*,-2,-1,-2,0,2
COc1cc(C(=O)Nc2ccc(S(=O)(=O)Nc3cc(C)nc(C)n3)cc2)cc(OC)c1OC,6.4*,0,-1,-2,1,-2
CN(CC(=O)Nc1c(Cl)cccc1Cl)C(=O)Cc1ccc(S(=O)(=O)N2CCOCC2)s1,-1,1,0,-4,0,-2
Nc1cc(Nc2ccc(Br)cc2)nc(N)n1,2,1,-2,4,1,62*
COc1ccccc1NC(=O)Cn1nnc(C(=O)Nc2ccccc2)c1N,2,0,-1,2,0,11
COc1ccc(/C=C2\SC(=O)N(CC(=O)NN3CCN(C)CC3)C2=O)cc1OC,4.7*,0,-1,-1,0,2
COc1ccc(-c2cn(CCO)nc2-c2ccc(OC)cc2)cc1,2,1,-1,0,0,5
C=CCCC1CN(CC=C)S(=O)(=O)c2c(F)cccc2O1 (configuration not stated),.,0,-1,-3,0,.
C=CCc1c(C)nc(-c2ccccc2)nc1Nc1ccc(O)cc1,0,-2,-1,-1,-1,21
O=C(CCCCl)Nc1nc(-c2ccc3c(c2)OCCO3)cs1,2,5,0,10,1,-7
O=C(c1ccc(-c2ccc([N+](=O)[O-])cc2Cl)o1)N1CCOCC1,0,0,-1,4,0,11
SMILES,DAX1 inh-1,hcDAF-12 act,ssDAF12 agonist,hgDAF-12 ag,DAX1 inh-2,AHR activator
COc1ccc(C(=O)NCC(c2ccco2)N(C)C)cc1S(=O)(=O)NCc1ccc(Cl)cc1 (configuration not stated),0,0,-1,-2,-2,0
C/C(=N\NS(=O)(=O)c1ccc([N+](=O)[O-])cc1)c1ccc(NC(=O)c2ccco2)cc1,2,0,-1,12*,4.3*,3
O=C(Nc1ccc(F)cc1)c1ccc2ncsc2c1,1,4,0,12*,1,32
Cc1cccc(N(CC(=O)NC2CCCC2)C(=O)CNC(=O)c2ccco2)c1C,0,1,0,1,0,-2
Cc1cccn2c(=O)c3cc(C(=O)NC(C)c4ccccc4)c(=N)n(CCCn4ccnc4)c3nc12 (configuration not stated),4,0,-2,11*,0,4
Cc1ccc(C(=O)Cn2nnc3ccccc32)cc1,0,3,0,11*,2,0
COc1ccc(CNC(=O)[C@H](C)NC(=O)C2CCN(C(=O)[C@@H](N)CCSC)CC2)cc1,4.4*,-1,-2,-1,0,1
Cc1nc(Nc2ccc(Cl)cc2)c(C#N)c(=O)[nH]1,1,-1,-1,-2,0,71*
Oc1ccc2ccccc2c1N=Nc1ccccn1,-2,-1,-2,-8,-4,74*
CC1CC(C)CN(C(=O)c2cccc(N3C(=O)c4ccccc4C3=O)c2)C1 (configuration not stated),0,0,-1,-1,4.3*,-2
CCCc1cc(C(=O)Nc2cccc(C(C)=O)c2)no1,3,5.9*,1,4,1,6
Cc1cc(Nc2ccc(F)c(Cl)c2)n2nc(C)nc2n1,0,-1,-1,-3,-1,6
O=[N+]([O-])c1cc(N=Nc2ccc3ccccc3c2)ccc1O,1,4,1.3*,4,0,19
COc1ccc(CC(=O)NCc2cn3ccsc3n2)cc1,3,-1,-1,-1,0,1
COc1cc(/C(C#N)=C/c2ccccc2)c([N+](=O)[O-])cc1OC,-1,1,-1,-1,-1,47*
CCN(CC1CCCO1)C(=O)CCc1nnc(Cc2ccc3c(c2)OCO3)o1 (configuration not stated),1,0,-1,-1,0,1
O=C(COc1ccc2ccccc2c1Br)Nc1ccncc1,-2,-3,-1,-2,-3,13
COc1ccc(C(=O)Oc2cccc(Nc3ncnc4ccccc34)c2)cc1OC,-3,-2,-2,-4,-1,-2
Cc1c(Cc2ccccc2)c(=O)oc2cc(OC(C)C(=O)NCC3CCC(C(=O)O)CC3)c(Cl)cc12 (configuration not stated),4.6*,-2,-2,0,0,0
CCOc1cc2[nH]c(=S)n(Cc3ccc(C)o3)c(=O)c2cc1OCC,0,-1,-2,-1,0,65*
COc1cc(OC)c(NC(C)C(=O)N2CCCC2)cc1Cl (configuration not stated),3,-1,-1,0,0,3
COc1ccc(C(=O)Nc2c(C)cc(C)cc2C)cc1OC,0,-2,-2,-1,0,5
CCOC(=O)CNC(=O)c1ccc(OCC(F)(F)F)cc1,1,1,0,13*,2,-2
Cn1ncc(Br)c1C(=O)Nc1cccc(C(F)(F)F)c1,1,1,-1,2,1,71*
